# Test results taken from article PMC4336329 (PLoS ONE, 2015).
# Among all 310,000 compounds or so, about 14,000 (4.5%) showed an effect of 50% or more. Effects have a minus sign here. For the sample, strong results were picked, then their nearest neighbours and some compounds at random.
# Target: human ether-à-go-go-related gene (hERG) potassium channel (human, UniProt Q12809)
# Test: primary screen, population patch clamp on CHO cells stably expressing hERG; higher = less effect of the substance
# 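Note: peak tail current of the secondary pulse compared with the same well before compound.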
# Sequence of human ether-à-go-go-related gene (hERG) potassium channel (Q12809 whole entry, looked up): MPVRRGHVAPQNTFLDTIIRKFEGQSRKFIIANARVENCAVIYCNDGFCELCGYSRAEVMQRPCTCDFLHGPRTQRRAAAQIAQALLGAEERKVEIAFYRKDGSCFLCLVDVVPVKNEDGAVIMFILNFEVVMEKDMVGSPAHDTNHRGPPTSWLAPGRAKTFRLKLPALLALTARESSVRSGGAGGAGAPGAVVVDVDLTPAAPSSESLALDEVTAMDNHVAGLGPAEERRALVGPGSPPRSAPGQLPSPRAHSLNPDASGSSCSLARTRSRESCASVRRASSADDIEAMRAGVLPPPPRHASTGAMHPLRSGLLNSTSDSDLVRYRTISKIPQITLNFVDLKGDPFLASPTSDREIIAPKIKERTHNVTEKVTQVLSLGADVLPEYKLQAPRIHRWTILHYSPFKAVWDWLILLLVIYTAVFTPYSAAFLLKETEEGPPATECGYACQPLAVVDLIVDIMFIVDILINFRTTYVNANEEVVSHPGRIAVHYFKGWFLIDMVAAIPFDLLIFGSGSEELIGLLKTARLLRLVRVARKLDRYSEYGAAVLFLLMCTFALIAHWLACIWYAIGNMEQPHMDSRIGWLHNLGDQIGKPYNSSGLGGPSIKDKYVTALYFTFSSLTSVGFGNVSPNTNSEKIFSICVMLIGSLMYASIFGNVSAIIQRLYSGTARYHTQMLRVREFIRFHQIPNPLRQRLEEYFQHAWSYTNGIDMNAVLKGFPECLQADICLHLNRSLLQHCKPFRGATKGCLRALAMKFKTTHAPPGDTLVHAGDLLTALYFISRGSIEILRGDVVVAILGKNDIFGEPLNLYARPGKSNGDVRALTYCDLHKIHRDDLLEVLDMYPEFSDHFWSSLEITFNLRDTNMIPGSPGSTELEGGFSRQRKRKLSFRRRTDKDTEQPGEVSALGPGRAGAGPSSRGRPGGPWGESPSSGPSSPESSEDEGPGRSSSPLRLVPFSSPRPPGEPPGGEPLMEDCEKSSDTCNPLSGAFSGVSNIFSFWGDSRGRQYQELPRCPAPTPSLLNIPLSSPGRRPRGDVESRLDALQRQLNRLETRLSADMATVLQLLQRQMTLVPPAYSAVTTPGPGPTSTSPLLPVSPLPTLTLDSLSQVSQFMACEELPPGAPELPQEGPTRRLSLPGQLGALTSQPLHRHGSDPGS
row,SMILES,"hERG current change (%, negative = inhibition) at 10uM [%]"
1,COc1ccc(C(CC(=O)N2CCC3(CC2)OCCO3)NS(=O)(=O)c2ccc(OC)cc2)cc1 (stereo not drawn),7.14
2,CCc1c(C)sc(NC(=O)OC)c1C(=O)N1CCCCC1,-4.94
3,CCCCc1ccc(-c2nc(N)n[nH]2)cc1,6.27
4,N#CCCN1CCN(C(=S)c2ccc(-c3cccc(Cl)c3)o2)CC1,-59.9
5,CCN(C(=O)COC(=O)c1ccco1)c1c(N)n(Cc2ccccc2)c(=O)[nH]c1=O,-0.805
6,Cc1ccc(-c2nc(CN3CCCCC3)cc(CN3CCCCC3)c2O)cc1.Cl,-62.5
7,CCC1CCCCN1CCCNC(=O)c1ccc2nc(N3CCCCC3)sc2c1 (stereo not drawn),-34
8,C/C(=N/NC(=O)CSc1nc2ccccc2s1)c1ccncc1,-24
9,CCCCN1C[C@H](Cc2ccccc2)[C@@H](CC(=O)Nc2ccccc2)C1=O,-25.4
10,COc1ccc(C2C(C#N)=C(N)Oc3c2c(-c2ccccc2)nn3-c2ccccc2)c(OC)c1OC (stereo not drawn),-1.15
11,COc1ccc(C2c3c(oc4ccc(Cl)cc4c3=O)C(=O)N2CCN2CCOCC2)cc1 (stereo not drawn),-81.2
12,CC1c2c([nH]c3ccccc23)CCC1C(=O)O (stereo not drawn),22.4
13,Cc1ccc(-n2cc(S(=O)(=O)c3ccc(C)cc3)[nH]c2=O)cc1,4.72
14,COc1ccc(CN(CC(=O)NCc2ccc(F)cc2)C(=O)c2csnn2)cc1,-58.5
15,CCN1CCN(CCCNC(=O)CCC(=O)N2CCOc3ccccc32)CC1,-13
16,CCn1c(SCC(=O)NCCc2ccccc2)nnc1-c1cccs1,-27.6
17,O=C(NCCNCc1ccc(F)cc1)c1ccco1.O=C(O)C(=O)O,9.99
18,COc1cccc(CN2CCN(Cc3ccc4c(NC(C)=O)cccc4n3)CC2CCO)c1 (stereo not drawn),5.13
19,O=C(Nc1ccc(Cl)cc1F)C1CC1c1ccccc1 (stereo not drawn),12.6
20,C/C(=N\NC(=O)CNc1cccc2ccccc12)c1ccccc1,10.2
21,O=C1CC(C(=O)N2CCCc3ccccc32)CN1c1ccc(F)cc1 (stereo not drawn),-22.2
22,COc1ccc(-c2cc(=O)oc3cc(OC(C)C(=O)Nc4ccc(CN5CCOCC5)cc4)ccc23)cc1 (stereo not drawn),-0.104
23,Cc1cccc(N=c2oc3cc(O)ccc3cc2C(N)=O)c1,-17.3

row,SMILES,"hERG current change (%, negative = inhibition) at 10uM [%]"
1,CCN(CC)CCN1c2ccccc2Sc2ccccc21.O=C(O)C(=O)O,-41.3
2,Cn1c(=O)[nH]c(=O)c2c1nc(SCCN1CCCCC1)n2Cc1ccccc1,-78.9
3,COc1ccc(C(=O)C(C)OC(=O)c2nc3nccc(C)n3n2)cc1 (stereo not drawn),2.98
4,CN1CCN(C(=S)NCCc2ccccc2)CC1.O=C(O)C(=O)O,-14.5
5,CCOC(=O)N1CCC(NC(=O)C2CCCN(Cc3nc(-c4ccc(CC)cc4)oc3C)C2)CC1 (stereo not drawn),-71.5
6,CC1CN(CCCCOc2ccc(F)cc2)CC(C)O1.O=C(O)C(=O)O (stereo not drawn),-42.7
7,COc1ccc(CNc2ncc(-c3ccc(F)cc3)n2C)c2ccccc12.O=C(O)C(=O)O,-35.1
8,CCOC(CC(=O)NNC(=O)c1c(-c2ccccc2Cl)noc1C)OCC,17.7
9,Cc1ccc(-n2nc(C(=O)O)cc2-c2ccccc2)cc1,14.5
10,COCCCNC(=O)CCCCCNS(=O)(=O)c1ccc(Br)cc1,-21.4
11,O=C(O)c1ccc(NNC(=S)Nc2cc(C(F)(F)F)ccc2Cl)cc1,19.4
12,CCC(C)(C)n1nnnc1C(c1cccs1)N1CCCCC1 (stereo not drawn),-19.4
13,COC(=O)c1c(NC(=O)c2ccco2)sc(C)c1C,18.1
14,O=S(=O)(Nc1ccc2c(c1)OCCO2)c1c(F)cccc1F,3.4
15,COc1ccc(CNCC(=O)Nc2cc(C)nn2-c2nc(C)cc(C)n2)cc1OC,-56.8
16,Cc1ccc(S(=O)(=O)N(C)Cc2nc(-c3ccncc3)no2)cc1,-19.5
17,CCOC(=O)C1CCN(C(=O)c2ccc(SC)cc2OC)CC1,-19.8
18,Cc1ccc(/C=N/Nc2ncnc3nc[nH]c23)cc1,-18.6
19,COc1ccc(CCNC2CC(=O)N(CCc3ccccc3)C2=O)cc1OC (stereo not drawn),0.286
20,CCN(CC(=O)Nc1ccc(OC)cc1)C(=O)c1cc(-c2cccs2)nn1-c1ccccc1,-15.4
21,O=C(N/C(=C/c1ccc(Br)cc1)C(=O)N1CCOCC1)c1ccco1,-24.1
22,Cc1cc(C)cc(N(C(=O)c2ccco2)C(C(=O)NC2CCCC2)c2ccncc2)c1 (stereo not drawn),9.94
